The values that follow come from PubChem BioAssay (EPA / NIEHS).

Activity calls are given as the source filed them. The calls were made as follows: active = hit-call score of the fitted dose curve at least 0.9, where 1 is the maximum; inactive = score below 0.9.

Signal transducer and activator of transcription 3 (Homo sapiens), sequence (P40763 whole entry, looked up): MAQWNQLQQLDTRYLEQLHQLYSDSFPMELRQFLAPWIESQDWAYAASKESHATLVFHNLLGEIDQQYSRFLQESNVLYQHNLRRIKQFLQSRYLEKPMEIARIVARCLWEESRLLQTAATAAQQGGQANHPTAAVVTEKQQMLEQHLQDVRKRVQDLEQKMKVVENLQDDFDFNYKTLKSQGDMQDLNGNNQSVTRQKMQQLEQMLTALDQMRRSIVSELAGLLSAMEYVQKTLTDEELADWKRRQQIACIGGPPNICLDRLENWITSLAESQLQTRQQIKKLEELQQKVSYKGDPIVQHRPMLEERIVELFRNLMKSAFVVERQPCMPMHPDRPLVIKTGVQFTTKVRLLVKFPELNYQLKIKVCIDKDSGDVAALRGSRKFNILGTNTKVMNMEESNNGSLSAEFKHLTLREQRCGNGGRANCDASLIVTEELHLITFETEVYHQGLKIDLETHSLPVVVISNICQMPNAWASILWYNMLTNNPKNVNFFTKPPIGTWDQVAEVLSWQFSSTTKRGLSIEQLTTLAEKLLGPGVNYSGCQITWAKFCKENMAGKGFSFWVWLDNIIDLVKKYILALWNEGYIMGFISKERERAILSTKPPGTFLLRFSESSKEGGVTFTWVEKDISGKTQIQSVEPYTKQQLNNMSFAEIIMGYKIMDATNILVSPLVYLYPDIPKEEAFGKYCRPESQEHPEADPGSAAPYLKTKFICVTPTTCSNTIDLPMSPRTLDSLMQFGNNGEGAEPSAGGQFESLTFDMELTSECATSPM

This experiment addresses Signal transducer and activator of transcription 3 (Homo sapiens) (UniProt P40763). In words: ATG_STAT3_CIS: Attagene CIS-FACTORIAL HepG2 Assay for human Signal Transducer and Activator of Transcription 3 (STAT3) (AID 2282963). The conditions noted are these: HepG2, Attagene cis-factorial STAT3 reporter transcription; actives raise or lower the signal. On the procedure:
ATG_CIS is a cell-based, multiplexed-readout assay that uses HepG2, a human liver cell line, with measurements taken at 24 hours after chemical dosing in a 24-well plate.ATG_STAT3_CIS is one of 52 assay component(s) measured or calculated from the ATG_CIS assay. It is designed to make measurements of mRNA induction, a form of inducible reporter, as detected with fluorescence intensity signals by Reverse transcription polymerase chain reaction (RT-PCR) and Capillary electrophoresis technology.Data from the assay component ATG_STAT3_CIS was analyzed into 1 assay endpoint. This assay endpoint, ATG_STAT3_CIS, was analyzed with bidirectional fitting relative to DMSO as the negative control and baseline of activity. Using a type of inducible reporter, measures of mRNA for gain or loss-of-signal activity can be used to understand the reporter gene at the transcription factor-level as they relate to the gene STAT3. Furthermore, this assay endpoint can be referred to as a primary readout, because this assay has produced multiple assay endpoints where this one serves a reporter gene function. To generalize the intended target to other relatable targets, this assay endpoint is annotated to the dna binding intended target family, where the subfamily is stat protein.
Human liver HepG2 cells are transiently transfected with multiple reporter transcription units (MRTUs) in 6-well plates using FuGene 6 reagent (Roche; 3 ml FuGene/1 mg DNA). The MRTU constructs are regulated by a cis-regulating element (promoter). […] A major difference between the CIS and TRANS system is that in CIS activities of endogenous TFs are measured, whereas the TRANS assay evaluates changes in activities of exogenous, chimeric NR-Gal4 proteins. […] At the end of 24 hour incubation, total RNA was isolated using TriZol reagent (Invitrogen). The isolated RNA is then reverse-transcribed using oligo(dT) primer and Mo-MLV reverse transcriptase (Invitrogen) with DNAse I (Ambion) treatment for 30 min. The one-tenth of the produced cDNA was amplified by PCR using Taq DNA polymerase (Invitrogen) and two reporter sequence-specific primers. The PCR products were fluorescently labeled by primer extension with 6-arboxyfluorescein (6-FAM) 5'-labeled reporter sequence-specific primer (2 min at 95 C, 20 s at 68 C and 10 min at 72 C) and these products were digested with 5U of HpaI (New England Biolabs) for 2h at 37 C. The fragments were purified using Qiaquick PCR columns (Qiagen), analyzed on an ABI 3130xL genetic analyzer (Applied Biosystems) with peak positions identified by using a set of X-rhodamine (ROX)-labeled MapMarker1000 molecular weight standards (BioVentures). The raw capillary electrophoresis data was processed using Attagraph software (Attagene).
Regarding `CCC[CH2][Sn]([Cl])([CH2]CCC)[CH2]CCC`, the compound was classed as inactive.
Regarding `CO[C@@H]1[C@H](OC(=O)NC(=O)CCl)CC[C@]2(CO2)[C@H]1[C@@]1(C)O[C@@H]1CC=C(C)C`, the compound was called inactive.
With `OCCCBr`, the result was inactive.
For the compound `Cc1ccc([N+](=O)[O-])cc1`, the compound was called inactive.
On to `c1ccc(NNc2ccccc2)cc1`, for which the compound was called inactive.
As for `N#CC(Br)Br`, the entry is “inactive”; as for `Cc1cc(N=Nc2ccccc2C)ccc1N`, “inactive”.
Take `CC(O)CCO` (stereo not given): the result was inactive.
With `Cn1cc(-c2ccccc2)c(=O)c(-c2cccc(C(F)(F)F)c2)c1` the entry was “inactive”; with `Brc1ccc(Oc2ccccc2)cc1`, “inactive”.
On to `Cc1ccc(N=C=O)cc1N=C=O`, for which the call was inactive.
On to `CC(C)(C)OOC(=O)c1ccccc1`, for which the result was inactive.
Regarding `CCC12COCN1COC2`, the call was inactive.
For `C1=Cc2cccc3cccc1c23`, the compound was called inactive.
Consider `[O-][Cl+]O`, for which the compound was classed as inactive.
In the case of `CN(C)c1ccc(C(=O)c2ccc(N(C)C)cc2)cc1`, the outcome was inactive.
As for `Clc1ccc(C(c2ccc(Cl)cc2)C(Cl)(Cl)Cl)cc1`, the call was inactive.
With `CCCCCCCCCCCCCN1CC(C)OC(C)C1` (stereo not given) the entry was “inactive”; with `C[C@]12C=CC3=C4CCC(=O)C=C4CC[C@H]3[C@@H]1CC[C@@H]2O`, “inactive”.
As to `c1ccc2c(c1)oc1ccccc12`, the result was inactive.
For `CCCCCCCCOC(=O)c1ccc(C(=O)OCCCCCCCC)c(C(=O)OCCCCCCCC)c1`, the compound was classed as inactive.
Regarding `CCOC(=O)[C@]1(c2ccccc2)Oc2ccccc2[C@@H]1N`, the outcome was inactive.
`C[N+](C)(C)CC1CO1` (stereo not given): the compound was called inactive.
With `CC(C)N(Cc1ccccc1)C(=O)C(C)(C)C` the entry was “inactive”.
With `[As]#[In]`, the call was inactive.
Take `ClC1=C(Cl)[C@]2(Cl)[C@H]3[C@H]([C@@H]4C=C[C@H]3C4)[C@@]1(Cl)C2(Cl)Cl`: the call was inactive.
Turning to `COP(=S)(OC)SCN1C(=O)c2ccccc2C1=O`, the result was inactive.
With `O=[N+]([O-])c1ccc(Oc2ccc(Cl)cc2Cl)cc1`, the result was inactive.
As for `CC(C)(C)OOC(C)(C)CCC(C)(C)OOC(C)(C)C`, the entry is “inactive”; as for `Clc1ccc(C(c2ccc(Cl)cc2)C(Cl)Cl)cc1`, “inactive”; as for `c1ccc(C2CO2)cc1` (stereo not given), “inactive”.
Turning to `Clc1ccc(Cl)c(Cl)c1`, the compound was called inactive.
Turning to `O=Cc1ccco1`, the outcome was inactive.
As for `CS(=O)(=O)NC(=O)c1cc(Oc2ccc(C(F)(F)F)cc2Cl)ccc1[N+](=O)[O-]`, the entry is “inactive”; as for `C=CCc1ccc2c(c1)OCO2`, “inactive”; as for `Nc1ccc(Oc2ccc(N)cc2)cc1`, “inactive”.
Take `OCCOCCO`: the outcome was inactive.
For the compound `ClCCOCCCl`, the result was inactive.
As for `CNC(=O)Oc1cccc2c1OC(C)(C)C2`, the compound was called inactive.
Regarding `ClC1=C(Cl)C2(Cl)C3C(Cl)C=CC3C1(Cl)C2(Cl)Cl` (stereo not given), the outcome was inactive.
